From PubChem
In the library only some 7.3% were active in any assay of this set; here they are far more common.
Vaccinia Venus = inhibitors of vaccinia virus (Venus reporter) | Vaccinia virus Venus reporter expression, fluorescence | Potency, µM (series often up to 36.5 µM), inactives show at the highest dose activity change, negative = inhibition, actives largely listed as inhibitors | 0.46% of 330,000 active | AID 720580; calls by dose curve; tested in A549 cells; also: potency is read from the fitted curve at half-maximal effect; nearly all actives have a fitted effect of over 30% in size
HCV inhibitor = HCV inhibition | Huh7.5.1 HCVcc-Cre infection, luciferase reporter, 44 h | 3.4% of 340,000 active | Potency, µM (titrated, usually from 41.8 µM), inactives show top-dose activity change, negative = inhibition, actives largely listed as inhibitors; active = well fitted inhibition curve with a large enough effect; inconclusive = small, poorly fitted or top-dose-only effect, or another doubt; inactive = no such curve, though single readings can be large or run the other way; also: potency is read from the fitted curve at half-maximal effect
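Antiviral activity was scored by luciferase reporter output from cells infected with HCVcc-Cre (~0.5 moi) in presence of compound, 44 h infection period, cells seeded 1,000/well 4 h prior.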
VACV mCherry inh = vaccinia inhibition (mCherry reporter). Vaccinia virus mCherry reporter infection, fluorescence. Potency, µM (highest dose often 36.5 µM), without a hit: at the top dose activity change, negative = inhibition, most hits filed as inhibitors. 0.63% of 310,000 active. AID 720579; calls by dose curve; tested in A549 cells; also: potency is read from the fitted curve at half-maximal effect; nearly all actives have a fitted effect of over 35% in size
FMDV inh = foot and mouth disease virus antiviral activity; FMDV antiviral cell-based qHTS; Potency, µM (doses to about 57.9 µM), without a hit: at the highest dose activity change, negative = inhibition, actives largely listed as inhibitors; 1.2% of 410,000 active; AID 1159524; calls by dose curve; tested in HEK293T cells; also: read-out not given here; potency is read from the fitted curve at half-maximal effect; nearly all actives have a fitted effect of over 45% in size
HCMV antiviral = human cytomegalovirus inhibition. HFF cells, HCMV-luciferase reporter, 72 h; hits give low values. activity change, negative = inhibition, % at 57.5 µM. 4.5% of 410,000 active. AID 1259415; in the data active = activity change below about -60%; inconclusive = no clear call, values can overlap the other calls; inactive = above about -39%
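Screen run at 2 compound doses on HFFs infected with reporter HCMV, MOI 1 PFU/cell. Luciferase activity from cell lysates at 72 h post infection gave inhibition relative to buffer-only and Salinomycin wells.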
The depositor's hits bear a star; i = inactive; u = inconclusive; x = not tested or not shown; ! = a repeat was not active; [ ] = dose if it differs, or a comment. % is scaled to controls: 0 for no effect and ±100 for the full control effect.

SMILES	Vaccinia Venus	HCV inhibitor	VACV mCherry inh	FMDV inh	HCMV antiviral
COCCCn1cc(CN2CC(N3CCN(Cc4ccccc4F)CC3)CS2(=O)=O)nn1 (centres undefined)	10%	x	22%	-12%	11
COc1ccc(-c2n[nH]c(C)c2-c2cnn(-c3ccccc3)c2)c(O)c1	x	-22%	x	-16%	61
O=C(Cc1cccs1)Nc1nc(-c2ccc(F)c(F)c2)cs1	-8%	u	u	u	16
C(=N\Nc1nc2ccccc2[nH]1)/c1ccccc1	-30%	-20%	-27%	16%	52
CCC(C(=O)Nc1ccccc1Cl)n1nc(C)c2c(C)n(-c3ccccc3)nc2c1=O (centres undefined)	-5%	u	i	-10%	-80*
Cc1nn(-c2ccccc2)c(C)c1C(=O)OCC(=O)NC(=O)NC1CCCC1	u	8.9µM*	x	0%	-19
O=C(O)CSCC(=O)N1CCN(c2ccnc3cc(Cl)ccc23)CC1	x	-10%	x	-20%	x
CCN(CC(=O)Nc1c(F)cccc1F)C(=O)c1ccc2c(c1)OCO2	x	0%	x	-10%	61
CCCOc1ccccc1/C=C1\SC(N2CCCCC2)=NC1=O	6%	10µM*	-14%	17%	-82*
Cc1ccc(C)c(NC(=O)c2nc(S(=O)(=O)Cc3ccc(F)cc3)ncc2Cl)c1	-14%[7.34 µM]	x	-17%[7.34 µM]	28µM*	-100*
CC(C)C[C@@H]1COc2cccc(N3CCC[C@H]3CO)c2S(=O)(=O)N1	-11%	x	-14%	-15%	-17
COc1ccc(OC)c(CNC(=O)C2CCCCN2S(=O)(=O)c2ccc(F)cc2)c1 (centres undefined)	-3%	x	-10%	-9%	0
c1ccc(-c2cc(N3CCCCC3)ncn2)cc1	u	-12%	x	27%	22
O=S(=O)(Nc1ccc(N2CCOCC2)cc1)c1c(F)cc(F)cc1Br	-8%	u	-13%	-7%	32
O=C(/C=C/c1ccc(N2CCCCC2)c([N+](=O)[O-])c1)c1ccc(S(=O)(=O)N2CCCC2)cc1	-12%	1%	-4%	20µM*	-12
CCOc1ccccc1NC(=O)c1ccccc1-c1nc(-c2ccccc2OC)no1	-18%	11µM*	x	-11%	30
COc1cc(OC)c(C(=O)/C=C/c2ccccc2)c(O)c1O	u	-18%	u	25µM*	7
Clc1cccc(-c2cc3nc4c(c(N5CCN(c6cnccn6)CC5)n3n2)CCCC4)c1	-28%	7%	x	u	-26
CCOc1ccc(/C=C/c2[nH]c(=O)[nH]c(=O)c2[N+](=O)[O-])cc1	-10%	1%	i	-6%	12
Cc1ccc(C(=O)NNC(=O)CSc2n[nH]c(-c3cccnc3)n2)cc1	-18%	-6%	0%	-10%	-104*
O=C(Nc1nnc(CC2=CCCCC2)s1)c1cccs1	-4%	-8%	-14%	68%	68
CCC(=O)N1CCC1(C)C(=O)Nc1cc(OC)ccc1OC (centres undefined)	3%	x	-1%	-16%	17
Cc1cccc(Cl)c1NC(=O)N1CCN(c2ccnc3cc(Cl)ccc23)CC1	x	u	x	u	-65*
COc1ccc2nc(C)cc(N3CCC(C(N)=O)CC3)c2c1	-5%	7%	i	-5%	u
CCOC(=O)C1=C(C)Nc2ccccc2N/C1=N\S(=O)(=O)c1cc(C(=O)O)ccc1Cl	x	-1%	x	-20%	-4
SMILES	Vaccinia Venus	HCV inhibitor	VACV mCherry inh	FMDV inh	HCMV antiviral
COC(=O)c1c(NC(=O)C(=O)NCC2CCCO2)sc2c1CC(C)(C)OC2 (centres undefined)	x	u	x	u	4
COc1ccccc1Nc1c2c(nc3ccc(NC(=O)c4ccc(OC)c(OC)c4)cc13)CCCC2	-26%	x	-16%	u	-99*
COc1ccccc1NC(=O)COc1ccc(C(=O)OCC(=O)NC(C)(C)C)cc1OC	-9%	u	-12%	22µM*	3
C=CC1CN(C(=O)OCC(Cl)(Cl)Cl)C2CC3c4ccc(OC)cc4NC3C3CC1C2CO3 (centres undefined)	-13%	10µM*	-19%	u	x
CNC(=S)N(C)/N=C1/C(=O)N(Cc2c(Cl)cccc2Cl)c2ccccc21	-21%	13µM*	-15%	-28%	-13
Cc1ccc(C)c(CNC(=O)c2sc3ncnc(N(C)C4CCCCC4)c3c2C)c1	-9%	x	-1%	-23%	-26
O=C(Nc1cccnc1)c1cc(-c2ccc(Br)cc2)nc2ccccc12	5%	3.2µM*	i	-5%	40
COc1ccccc1C(=O)Nc1c(C)cc(Br)cc1C	x	u	x	-2%	-61*
CCOc1ccc(-c2cnc(NCc3cccc(Cl)c3)n2C)cc1	-9%	x	-15%	-8%	u
Cc1cccc(CNc2ncnc3ccc(-c4ccc5c(c4)OCCO5)cc23)c1	x	x	x	u	-89*
COc1cc(NS(=O)(=O)c2cc(Br)cc3c2N(C(=O)C2CC2)CC3)cc(OC)c1	u	x	18µM*	-92%	31
O=C(Nc1cccc(F)c1)N1CC[C@@]2(CCCN(C(=O)c3cnccn3)C2)C1	x	x	x	-7%	x
Cc1cc(OCCOCCNCc2ccccc2)ccc1C(C)C	x	-17%	x	-26%	-9
CCN(CC)CCCNc1ccc(-c2nnc(-c3ccc(OCC(C)C)cc3)o2)cn1	-8%	8.9µM*	-19%	5%	-26
Cc1ccc(C)c(NC(=S)N2CCN(S(=O)(=O)c3ccccc3)CC2)c1	-21%	12%	-27%	-10%	-71*
CCC/C=C/c1ccc(CN2C(C(C)C)C(=O)N(Cc3cn(CCC4OCCO4)nn3)CCS2(=O)=O)cc1 (centres undefined)	u	x	i	u	3
COc1ccc(-c2csc3nc(-c4ccccc4OC)oc(=O)c23)cc1	u	-17%	u	u	-69*
O=C(NC(=S)Nc1cc(-c2nc3ccccc3[nH]2)ccc1Cl)c1ccc2c(c1)OCO2	-21%	u	-26%	u	-76*
COc1cccc(/C=N/NC(=O)c2[nH]c(C)c(C(=O)N/N=C/c3cccc(OC)c3)c2C)c1	-12%	10µM*	-17%	u	153
Cc1ccc2c(c1)-c1ncc(C(=O)c3cc(Br)ccc3O)cc1CO2	-9%	x	-6%	13%	-90*!
Cc1ccc(CN2C(=O)C(C)Nc3ncnc(N4CCN(c5ccccn5)CC4)c32)cc1 (centres undefined)	-21%	u	-6%	-7%	-4
COc1ccc(N2C(=O)C(CN3CCN(C)CC3)C2c2ccccc2)cc1 (centres undefined)	x	35µM*	x	-16%	-23
CC(=O)OCC1=C(C(=O)O)N2C(=O)[C@@H](NC(=O)Cc3cccs3)[C@H]2SC1	-2%	0.56µM*!	2%	0%	0
O=C(N/N=C/c1ccc([N+](=O)[O-])o1)C(O)c1ccccc1 (centres undefined)	x	u	x	-4%	-60*
COc1ccc(CNc2cc(-c3ccccc3CN(C)C)ncn2)c(OC)c1	-3%	x	-13%	19%	x
S=C(NCCc1ccccc1)N/N=C/c1cccc(Cl)c1Cl	-29%	-3%	-16%	-3%	-16
CCOc1cc2c3c(c1)C(C)=CC(C)(C)N3C(=O)C2=O	x	-23%	x	28%	-63*
O=c1[nH]cnc2c1ccn2C1OC(CO)C(O)C1O (centres undefined)	-26%	1.1µM*	u	-14%	-69*
